Reference: the supplement of paper PMC6555819

Columns and labels:
Experiment in all cases: PBM binding z-score (relative to random genomic background probes); higher = stronger binding; sequences stand for … in GC…GCGATTGACAGCGTAGAATGAAGG
[1] = system: FXR:RXRa (NR concentration 270 nM, RXRa partner concentration 90 nM)
How it was run: (§1)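 On custom Agilent 4×180K arrays, double-stranded probes with 34-nt variable regions carried direct-repeat seeds, single-nucleotide variants, half-site ablations or random human genomic background. Ligand-free nuclear receptor dimers were applied for 1 h, and binding was read with antibodies against each partner (one per run). Binding z-scores come from regression-normalized fluorescence, with the random background probes as reference.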

[2] = system: LXRa:RXRa (NR concentration 270 nM, RXRa partner concentration 90 nM)
How it was run: as §1

[3] = system: LXRa homodimer (NR concentration 270 nM)
How it was run: as §1

[4] = system: LXRb:RXRa (NR concentration 270 nM, RXRa partner concentration 90 nM)
How it was run: as §1

[5] = system: LXRb homodimer (NR concentration 270 nM)
How it was run: as §1

[6] = system: PPARa:RXRa (NR concentration 270 nM, RXRa partner concentration 90 nM)
How it was run: as §1

[7] = system: PPARg:RXRa (NR concentration 180 nM, RXRa partner concentration 90 nM)
How it was run: as §1

[8] = system: PPARg:RXRa 270nM:90nM, anti-RXR (NR concentration 270 nM, RXRa partner concentration 90 nM)
How it was run: as §1

[9] = system: PPARg:RXRa 30nM:10nM, anti-RXR (NR concentration 30 nM, RXRa partner concentration 10 nM)
How it was run: as §1

[10] = system: PPARg:RXRa 90nM:30nM, anti-RXR (NR concentration 90 nM, RXRa partner concentration 30 nM)
How it was run: as §1

[11] = system: PPARg:RXRa DBDmut IVT, anti-RXR (DBD mutation: RXRa K156A/R161A, NR concentration 270 nM, RXRa partner concentration 90 nM)
How it was run: as §1

[12] = system: PPARg:RXRa IVT, anti-PPARg (NR concentration 270 nM, RXRa partner concentration 90 nM)
How it was run: as §1

[13] = system: PPARg DBDmut:RXRa IVT, anti-PPARg (DBD mutation: PPARg1 K132A/R137A, NR concentration 270 nM, RXRa partner concentration 90 nM)
How it was run: as §1

[14] = system: PPARg DBDmut IVT, anti-PPARg (DBD mutation: PPARg1 K132A/R137A, NR concentration 270 nM)
How it was run: as §1

[15] = system: PPARg homodimer (NR concentration 180 nM)
How it was run: as §1

[16] = system: PXR:RXRa (NR concentration 270 nM, RXRa partner concentration 90 nM)
How it was run: as §1

[17] = system: PXR homodimer (NR concentration 270 nM)
How it was run: as §1

[18] = system: RARa:RXR (NR concentration 270 nM, RXRa partner concentration 90 nM)
How it was run: as §1

[19] = system: RARa homodimer (NR concentration 270 nM)
How it was run: as §1

[20] = system: RARb:RXRa (NR concentration 270 nM, RXRa partner concentration 90 nM)
How it was run: as §1

Work on ACAGACAAGTGAGTGAAGGTAACTCAGCTGGACG yielded a PBM binding z-score [1] of -0.054, a PBM binding z-score [2] of -0.258 and a PBM binding z-score [3] of -0.475. The PBM binding z-score [4] was -0.57, the PBM binding z-score [5] was -0.342 and the PBM binding z-score [6] was -0.314. The PBM binding z-score [7] was 0.674, the PBM binding z-score [8] was -0.0179 and the PBM binding z-score [9] was -0.202. For the same sequence, the PBM binding z-score [10] was -0.0069, the PBM binding z-score [11] was -0.268 and the PBM binding z-score [12] was -0.138. It also gave a PBM binding z-score [13] of 0.174, a PBM binding z-score [14] of 0.39 and a PBM binding z-score [15] of -0.0501. It also gave a PBM binding z-score [16] of -0.521, a PBM binding z-score [17] of -0.267 and a PBM binding z-score [18] of -0.183. For the same sequence, the PBM binding z-score [19] was -0.707 and the PBM binding z-score [20] was -0.0703.

Sequence TCTAGCAGGCCAGAGGTTCACTCAAGAGGTACGG has a PBM binding z-score [1] of -0.592, a PBM binding z-score [2] of -0.361 and a PBM binding z-score [3] of -0.519. For the same sequence, the PBM binding z-score [4] was -0.224, the PBM binding z-score [5] was -1.44 and the PBM binding z-score [6] was 0.888. It also gave a PBM binding z-score [7] of 1.43, a PBM binding z-score [8] of 2.96 and a PBM binding z-score [9] of 2.15. The PBM binding z-score [10] was 2.98, the PBM binding z-score [11] was 0.614 and the PBM binding z-score [12] was -0.232. The PBM binding z-score [13] was -1.08, the PBM binding z-score [14] was -0.88 and the PBM binding z-score [15] was -0.59. The PBM binding z-score [16] was 0.274, the PBM binding z-score [17] was -0.691 and the PBM binding z-score [18] was 0.324. It also gave a PBM binding z-score [19] of -0.904 and a PBM binding z-score [20] of 0.468.

In the case of GCTATTAGTTGAAAGGGGAACCGAATGATTCTCG, the PBM binding z-score [1] is reported as 0.138, the PBM binding z-score [2] is reported as 0.218 and the PBM binding z-score [3] is reported as -0.112. For the same sequence, the PBM binding z-score [4] was -0.0843, the PBM binding z-score [5] was -0.157 and the PBM binding z-score [6] was 0.798. The PBM binding z-score [7] was 1.19, the PBM binding z-score [8] was 3.07 and the PBM binding z-score [9] was 1.25. For the same sequence, the PBM binding z-score [10] was 2.62, the PBM binding z-score [11] was 0.8 and the PBM binding z-score [12] was 0.272. The PBM binding z-score [13] was -0.324, the PBM binding z-score [14] was -0.088 and the PBM binding z-score [15] was 0.558. It also gave a PBM binding z-score [16] of -0.107, a PBM binding z-score [17] of 0.237 and a PBM binding z-score [18] of 0.154. It also gave a PBM binding z-score [19] of 0.912 and a PBM binding z-score [20] of 0.185.

Work on AGAATGAGGTTATTAAGCTCAGGGAATTGCGGTC yielded a PBM binding z-score [1] of 1.57, a PBM binding z-score [2] of 1.14 and a PBM binding z-score [3] of -0.316. It also gave a PBM binding z-score [4] of 0.747, a PBM binding z-score [5] of -0.299 and a PBM binding z-score [6] of 2.6. The PBM binding z-score [7] was 0.995, the PBM binding z-score [8] was 1.26 and the PBM binding z-score [9] was -0.0679. The PBM binding z-score [10] was 0.636, the PBM binding z-score [11] was 2.58 and the PBM binding z-score [12] was 1.95. It also gave a PBM binding z-score [13] of 0.589, a PBM binding z-score [14] of 0.126 and a PBM binding z-score [15] of -0.0657. The PBM binding z-score [16] was 0.757, the PBM binding z-score [17] was -0.286 and the PBM binding z-score [18] was 0.948. For the same sequence, the PBM binding z-score [19] was -0.655 and the PBM binding z-score [20] was 1.09.

With TCATATAAGTAATACAGGTGAAAGTCGGCATCTA the PBM binding z-score [1] was 1.33, the PBM binding z-score [2] was 1.22 and the PBM binding z-score [3] was 0.589. The PBM binding z-score [4] was 1.15, the PBM binding z-score [5] was 0.275 and the PBM binding z-score [6] was 1.79. The PBM binding z-score [7] was 1.29, the PBM binding z-score [8] was 2.38 and the PBM binding z-score [9] was 4.28. For the same sequence, the PBM binding z-score [10] was 3.42, the PBM binding z-score [11] was 3.37 and the PBM binding z-score [12] was 1.87. The PBM binding z-score [13] was 0.985, the PBM binding z-score [14] was 0.83 and the PBM binding z-score [15] was 1.07. The PBM binding z-score [16] was 0.888, the PBM binding z-score [17] was 0.782 and the PBM binding z-score [18] was 1.1. For the same sequence, the PBM binding z-score [19] was 1.95 and the PBM binding z-score [20] was 0.567.

With AATACAGGGTCACTAGGCCAGATTAGGTACGAAT the PBM binding z-score [1] was 6.03, the PBM binding z-score [2] was 5.16 and the PBM binding z-score [3] was 1.09. For the same sequence, the PBM binding z-score [4] was 4.11, the PBM binding z-score [5] was 1.11 and the PBM binding z-score [6] was 5.92. It also gave a PBM binding z-score [7] of 7.81, a PBM binding z-score [8] of 6.39 and a PBM binding z-score [9] of 3.62. For the same sequence, the PBM binding z-score [10] was 5.04, the PBM binding z-score [11] was 3.7 and the PBM binding z-score [12] was 5.68. It also gave a PBM binding z-score [13] of 1.98, a PBM binding z-score [14] of 3.15 and a PBM binding z-score [15] of 2.45. The PBM binding z-score [16] was 3.32, the PBM binding z-score [17] was 0.427 and the PBM binding z-score [18] was 4.17. The PBM binding z-score [19] was 0.909 and the PBM binding z-score [20] was 4.09.

With CCTAGCAGGTCAGGGTCACTCAAGCATTTCGCTT the PBM binding z-score [1] was 4.58, the PBM binding z-score [2] was 3.54 and the PBM binding z-score [3] was 0.113. For the same sequence, the PBM binding z-score [4] was 3.41, the PBM binding z-score [5] was -0.723 and the PBM binding z-score [6] was 4.61. For the same sequence, the PBM binding z-score [7] was 3.59, the PBM binding z-score [8] was 4.22 and the PBM binding z-score [9] was 1.09. It also gave a PBM binding z-score [10] of 3.27, a PBM binding z-score [11] of 3.35 and a PBM binding z-score [12] of 4. For the same sequence, the PBM binding z-score [13] was -0.304, the PBM binding z-score [14] was -1.12 and the PBM binding z-score [15] was 2.56. The PBM binding z-score [16] was 3.91, the PBM binding z-score [17] was 0.115 and the PBM binding z-score [18] was 4.5. It also gave a PBM binding z-score [19] of 0.487 and a PBM binding z-score [20] of 4.2.
